In the library only some 3.2% were active in any assay of this set; here they are far more common.
NTR1 agonist = NTR1 (human) agonism; AID 493036; NTR1-U2OS beta-arrestin-GFP spot imaging, agonist mode; P30989; actives 0.17% (n = 330,000); activation, % at 20 µM;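 active means activation at or above 40% of the spot to cytoplasm intensity ratio, with at least 20 cells analyzed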;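 further: 0% = DMSO without peptide and 100% = 100 nM NTR1 peptide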
Target sequence (P30989 whole entry, looked up): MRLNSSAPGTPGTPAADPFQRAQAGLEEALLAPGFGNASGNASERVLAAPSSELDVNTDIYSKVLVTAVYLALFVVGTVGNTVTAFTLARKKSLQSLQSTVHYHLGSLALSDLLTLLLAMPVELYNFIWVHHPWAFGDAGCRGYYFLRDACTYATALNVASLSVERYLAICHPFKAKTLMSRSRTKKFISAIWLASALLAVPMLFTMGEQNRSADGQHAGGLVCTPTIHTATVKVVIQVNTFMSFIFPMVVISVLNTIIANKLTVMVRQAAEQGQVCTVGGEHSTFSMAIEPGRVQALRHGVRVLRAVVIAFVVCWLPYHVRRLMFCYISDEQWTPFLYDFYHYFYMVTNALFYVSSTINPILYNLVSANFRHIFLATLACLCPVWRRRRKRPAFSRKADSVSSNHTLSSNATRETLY
A3A deaminase = inhibitors of human APOBEC3A DNA deaminase; P31941; recombinant A3A, FAM/TAMRA ssDNA deamination fluorescence; inhibition, % at 20 µM; actives 0.41% (n = 330,000); AID 493011;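 active means at least 40% inhibition at 20 µM here, with at most 30% in a related deaminase screen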;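 further: plate controls were A3A with DMSO for no effect and wells lacking A3A enzyme for full effect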
AHR act = activates the human aryl hydrocarbon receptor; P35869; AHR-responsive luciferase reporter cells, luminescence; activation, % at 5 µM; actives 2.5% (n = 320,000); in the data active means activation above about 47%;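 further: 0% = vehicle wells and 100% = reference agonist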
A3G deaminase = inhibitors of human APOBEC3G DNA deaminase; recombinant A3G, ssDNA deamination FAM/TAMRA fluorescence; inhibition, % at 20 µM; actives 0.28% (n = 330,000); AID 493012;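 active means inhibition of at least 40% at 20 µM, with no more than 30% in the related APOBEC3A deaminase screen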;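 further: plate controls were DMSO wells with A3G for no effect and wells lacking A3G enzyme for full effect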
* = called active by the depositor; . = no result given.

SMILES	NTR1 agonist	A3A deaminase	AHR act	A3G deaminase
C=CCOc1ccccc1/C=N/NC(=O)c1ccc(Cl)cc1Cl	2	-4	69*	-8
CCOC(=O)N1CCN(C(=O)CSC2=NS(=O)(=O)c3cc(F)ccc3N2)CC1	1	-6	-1	-11
Cc1cc(NCCCn2ccnc2)n2ncc(-c3ccc(Cl)cc3)c2n1	2	0	126*	-3
CCn1c(N2CCN(CC(=O)c3c(C)n(C)c4ccc(OC)cc34)CC2)nc2c1c(=O)[nH]c(=O)n2C	4	2	0	5
O=C(CSc1nnc(NC(=O)c2ccccc2Cl)s1)Nc1ccc2c(c1)oc1ccccc12	51*	-1	30	-23
CCOc1ccccc1NC(=O)Nc1cccc(S(N)(=O)=O)c1	0	-1	48*	-4
CCOc1ccc(C(=O)NCC(=O)NCC(c2cccs2)N2CCOCC2)cc1 (stereo not drawn)	0	-2	-1	-9
COc1ccc(-c2cn(CCO)c(-c3ccncc3)n2)cc1	5	1	27	-8
Cc1cc(C(=O)NC(=S)Nc2ccccc2N2CCCC2)ccc1[N+](=O)[O-]	-2	4	50*	0
Nc1c(C(=O)N/N=C/c2ccccc2Cl)oc2nc(-c3ccccc3)cc(-c3ccco3)c12	-2	-1	50*	0
Cn1c(C(=O)NC2CCCCCC2)cc2c(=O)n(C)c3ccccc3c21	14	0	51*	-6
COc1cccc(-c2nc(NCc3ccccc3)c3ccccc3n2)c1O	17	1	22	1
Cc1nc(Nc2ccc3c(c2)OCO3)c2oc3ccccc3c2n1	2	1	65*	-5
CCc1ccc2c(Cl)c(C(=O)N/N=C/c3c[nH]c4ccccc34)sc2c1	31	0	4	-6
NS(=O)(=O)c1cccc(NC(=O)CSc2nnc(C3CC3)n2Cc2ccccc2)c1	0	8	0	12
CCC(=O)c1ccc(OCC(=O)OCC(=O)N(CCC#N)c2ccc3c(c2)OCCO3)cc1	4	-3	-1	-6
COc1ccccc1-c1nnc(Nc2nc3c(OC)cccc3s2)o1	-2	0	111*	-3
O=C(NCc1ccccc1)C1CCCN(C(=O)c2ccc(F)cc2)C1 (stereo not drawn)	-1	0	.	-10
Cc1cccc(C)c1NC(=O)CNC(=O)C(C)N(C)CC(=O)Nc1ccc(F)cc1 (stereo not drawn)	-1	5	.	-7
O=C1O/C(=C/c2ccccc2)c2ccccc21	1	-3	0	-3
CCC1CCC(NC(=O)Nc2cccc(OC)c2)CC1 (stereo not drawn)	8	-5	20	-4
O=C(Nc1cc2nn(-c3ccccc3)nc2cc1Cl)c1ccco1	0	-4	47*	-3
CCN1CCN(C(=O)c2ccc(COc3cccc(Cl)c3)o2)CC1	0	1	12	-5
COc1ccc(CCN2C(=O)CC(NNc3ccc([N+](=O)[O-])cc3)C2=O)cc1OC (stereo not drawn)	3	1	2	-2
COc1ccc(C2C(C#N)=C(C)NC(C)=C2C(=O)OC(C)C)c(OC)c1 (stereo not drawn)	1	-1	5	-11
SMILES	NTR1 agonist	A3A deaminase	AHR act	A3G deaminase
CCCN(CCC)S(=O)(=O)c1ccc(C(=O)Nc2ccc(S(=O)(=O)Nc3nnc(CC)s3)cc2)cc1	0	-3	.	-7
Cc1ccc(C)c(S(=O)(=O)/N=C2\C=C(NS(=O)(=O)c3ccccc3)C(=O)c3ccccc32)c1	2	4	74*	5
COc1ccc(N2CCN(C(CNC(=O)C(=O)NCc3cccnc3)c3ccco3)CC2)cc1 (stereo not drawn)	0	12	0	-3
COc1cccc(-c2cc3nc(-c4ccccc4)cc(N4CCCC(O)C4)n3n2)c1 (stereo not drawn)	10	0	74*	5
CCN(CC(=O)NC(C)C)C(=O)Cc1ccc(C)c(C)c1	4	0	-1	-4
O=C(Nc1ccccc1O)c1c(O)c2c([nH]c1=O)CCCC2	7	-2	57*	-7
CCN(CC)S(=O)(=O)c1ccc(OC)c(NC(=S)Nc2ccc(C)c(C)c2)c1	3	0	1	-12
Cc1ccc(OCc2ccc(C(=O)NN)o2)c([N+](=O)[O-])c1	1	2	97*	-2
Cc1ccc(C(=O)c2c(C)oc3c2C(=O)C(=O)c2ccccc2-3)cc1	13	-2	40	-9
NNc1nc(Nc2ccc([N+](=O)[O-])cc2)nc(N2CCCCCC2)n1	8	-4	68*	-6
O=C(NCCCN1CCOCC1)c1ccc2c(c1)N(Cc1c(F)cccc1Cl)C(=O)CS2	-1	-1	0	-5
Cc1ccc2[nH]c(CNC(=O)c3ccc(F)cc3)cc2c1	0	-3	65*	-5
N/C(=N\OC(=O)c1ccccc1Cl)c1ccc(Cl)cc1	3	-1	57*	-4
O=C1C2C3C=CC(C3)C2C(=O)N1/N=C/c1cn(Cc2ccccc2)c2ccccc12 (stereo not drawn)	0	0	1	-2
O=C(Nc1cccc(F)c1)C1CCCN(c2cnccn2)C1 (stereo not drawn)	1	-7	52*	-7
Cc1c(C(=N)C(C#N)C#N)c(=N)oc2c1ccc1ccccc12	3	-6	65*	-11
COc1ccccc1C(=O)c1nc2ccccc2n1C	0	2	62*	-1
CC(=O)c1c(C)[nH]c(C(=O)CSc2nc3ccc(C)cc3[nH]2)c1C	3	-2	70*	-8
O=C(N/N=C/c1ccc2c(c1)OCO2)c1cccnc1	0	-3	55*	-8
Cc1ccc(C)c(N2C(=O)CC(Cc3ccc(Cl)cc3)C2=O)c1 (stereo not drawn)	0	-4	-1	-4
CC(C)(C)NC(=O)c1ccccc1NC(=O)c1ccc2c(c1)OCO2	0	5	68*	2
N#CC1=C(N)N2C(=C(C#N)C1c1ccccc1)Sc1ccccc12 (stereo not drawn)	0	-4	88*	-7
O=C(Nc1ccc(NC(=O)c2cccs2)cc1Cl)c1ccco1	0	2	-7	-1
CC(=O)c1cnc2c(-c3cccc(Br)c3)cnn2c1C	1	-3	16	-6
Cc1occc(=O)c1O	-2	0	-1	2
SMILES	NTR1 agonist	A3A deaminase	AHR act	A3G deaminase
Cc1cccc(NC(=S)NCc2ccco2)c1C	-1	2	-4	-5
COc1ccccc1OCCn1cc(C=O)c2ccccc21	3	-1	.	39
O=C(Nc1ccccc1)C(=O)Nc1cccnc1	2	0	-5	3
Cc1cc(NC(=S)NC(=O)C2CC2)ccc1Br	11	-1	106*	-9
CCN(CC)CCOC(=O)c1ccc(N/C=C(/C#N)c2nc(-c3ccc(OC)cc3)cs2)cc1	-1	-5	3	-9
COc1ccccc1-c1nnc(SCC(=O)Nc2ccc(Cl)cc2Cl)o1	0	-1	57*	-5
Cc1ccc(-n2nc(C)c3c2OC(N)=C(C#N)C3c2ccoc2)cc1 (stereo not drawn)	-2	-4	51*	-2

Assay outcomes as filed in PubChem.
